Laboratory results from article PMC9838217, “Structure of SALL4 zinc finger domain reveals link between AT-rich DNA binding and Okihiro syndrome”.
Substitutions are numbered along the chain they refer to.

Assays:
[1] = molecular target: T1, SALL4 ZFC4 R900W (HT-SELEX) (Mus musculus, UniProt Q8BX22 870-940, R900W); experiment: HT-SELEX; high values mean tight binding; conditions: protein: recombinant; vector His6-GST; dsDNA, one strand shown
T1 sequence: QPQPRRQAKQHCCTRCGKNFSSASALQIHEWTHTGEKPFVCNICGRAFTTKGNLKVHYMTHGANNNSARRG
Outline: (§1)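 Recombinant mouse SALL4 zinc finger cluster 4 (residues 870–940, 1 µg), purified, was mixed with library DNA (1.5 µg in the first cycle, 200 ng thereafter) in 100 µl of buffer containing 10 mM Tris–HCl pH 7.5, 50 mM NaCl, poly(dI-dC) and DTT, and left for 10 min at room temperature. Complexes were captured on Ni2+ beads, washed, amplified by PCR and reselected for up to 6 cycles in triplicate, after which MiSeq sequencing and a 6-mer scan followed. Binding signal is the read fraction of each canonical k-mer, given as fold change relative to the starting random library.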

[2] = molecular target: T2, SALL4 ZFC4 G921D (HT-SELEX) (Mus musculus, UniProt Q8BX22 870-940, G921D); experiment: HT-SELEX; high values mean tight binding; conditions: protein: recombinant; vector His6-GST; dsDNA, one strand shown
T2 sequence: T1 sequence with W31R, G52D
Outline: as §1

Sequence	binding signal [1]	binding signal [2]
CGGCCG	0.0289 ± 0.00511 fold-change vs cycle 0	0.105 ± 0.0554 fold-change vs cycle 0
AGGCCT	0.384 ± 0.0275 fold-change vs cycle 0	0.516 ± 0.0785 fold-change vs cycle 0
CAAGCG	0.313 ± 0.0138 fold-change vs cycle 0	0.452 ± 0.0669 fold-change vs cycle 0
TCCGCA	0.269 ± 0.0199 fold-change vs cycle 0	0.408 ± 0.0556 fold-change vs cycle 0
CCCGGG	0.132 ± 0.0102 fold-change vs cycle 0	0.234 ± 0.0711 fold-change vs cycle 0
GACGGC	0.105 ± 0.00605 fold-change vs cycle 0	0.211 ± 0.0714 fold-change vs cycle 0
